{"source": "paper PMC5540273", "about": "(PLoS ONE, 2017);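 further: KINOMEscan kinase panel screen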"}
{"system": "WEE2", "details": "concentration: 1 μM, replicates: in singlicate; n = 1", "units": {"%Inh": "%"}}
{"smiles": "O=C(NCCNc1ccnc(Nc2ccc(F)cc2)n1)Nc1ccc2c(c1)OCO2", "note": "[GSK1379882]", "%Inh": 6}
{"smiles": "O=C(NCc1cccs1)c1cc(C(=O)c2c(Cl)cccc2Cl)c[nH]1", "note": "[GW823670]", "%Inh": 5}
{"smiles": "Cc1ccc(-c2ccc3c(ccc4sc5c(c43)NC[C@@H](C)N=C5N(C)C)n2)cn1", "%Inh": 0}
{"smiles": "Cc1cc(Nc2nc(-c3cccc(C)n3)nc3ccccc23)ccn1", "note": "[GW872411]", "%Inh": 2}
{"smiles": "Nc1nc(-c2ccccc2F)c(-c2ccnc3ccccc23)s1", "note": "[GW560459]", "%Inh": 0}
{"smiles": "COc1ccc(-c2cc3c(C)nc(N)nc3n([C@H]3CC[C@H](O)CC3)c2=O)cn1", "%Inh": 0}
{"smiles": "OCCCNc1nccc(-c2c(-c3cccc(C(F)(F)F)c3)nn3cc(C(F)(F)F)ccc23)n1", "note": "[GW630813]", "%Inh": 0}
{"smiles": "CN(C)c1cc(-c2ccc3c(N)n[nH]c3c2)nc(N)n1", "note": "[GSK2219329]", "%Inh": 1}
{"smiles": "Cl.c1ccc(Cn2cnc3cc(Nc4ncnc5ccccc45)ccc32)cc1", "note": "[GW272142]", "%Inh": 12}
{"smiles": "Cc1cccc(-c2cc(-c3c[nH]nc3-c3ccccn3)ccn2)c1", "note": "[GW679395]", "%Inh": 1}
{"smiles": "CCC(=O)c1c(-c2ccccc2)c2cc(Cl)ccc2c(=O)n1Cc1cc(S(C)(=O)=O)n(CCC(C)(C)O)n1", "%Inh": 0}
{"smiles": "Cc1nnc(-c2ccc(C)c(-c3ccc(C(=O)O)cc3)c2)o1", "note": "[GW608005]", "%Inh": 0}
{"smiles": "COc1cc2nccc(Nc3ccc(OCc4ccc(NC(C)=O)cc4)cc3)c2cc1OC.Cl", "note": "[GW440135]", "%Inh": 12}
{"smiles": "COC(=O)c1c(-c2ccccc2)c2cc(Br)ccc2c(=O)n1Cc1ccc(NC(=O)CCC(=O)O)cc1", "%Inh": 21}
{"smiles": "Cc1nc(N(C)[C@H]2CN(C(=O)CC#N)CC[C@H]2C)c2cc[nH]c2n1", "%Inh": 13}
{"smiles": "COc1cc2ncn(-c3cc(OCc4ccncc4)c(C(N)=O)s3)c2cc1OC", "note": "[GSK336313]", "%Inh": 15}
{"smiles": "CCC(=O)c1c(-c2ccccc2)c2cc(Cl)ccc2c(=O)n1Cc1cc(S(C)(=O)=O)n(CC(N)=O)n1", "%Inh": 0}
{"smiles": "CCS(=O)c1ccc(-c2coc3ccc(-c4nnc(C)o4)cc23)cc1", "note": "(stereo not drawn)", "%Inh": 0}
{"smiles": "COc1ccc(-c2cc3c(C)nc(N)nc3n([C@H]3CC[C@H](OCCO)CC3)c2=O)cn1", "%Inh": 0}
{"smiles": "CC(C)(C)c1ccc(C(=O)Nc2cn3cc(-c4ccccc4)ccc3n2)cc1", "%Inh": 0}
{"smiles": "COc1cc(Nc2nccc(N3CCC(NC(=O)C4COc5ccccc5O4)C3)n2)cc(OC)c1OC", "note": "(stereo not drawn) [GSK1379761]", "%Inh": 0}
{"smiles": "CN1C(=O)C(Nc2ccccc2)=C(c2ccccc2)C1=O", "note": "[SB-300079]", "%Inh": 1}
{"smiles": "COc1ccc(-n2cnc3c(N)ncnc32)cc1", "note": "[SKF-97236]", "%Inh": 0}
{"smiles": "CCc1ccc(-c2ccc3c(c2)-c2nn(C)cc2S(=O)(=O)N3C)cc1", "%Inh": 0}
{"smiles": "Cc1ccc(Oc2ccc(Nc3ncnc4cc[nH]c34)cc2C)cn1", "%Inh": 0}
{"smiles": "O=C(Nc1n[nH]c2nc(-c3ccccc3)c(Br)cc12)C1CC1", "note": "[SB-708998]", "%Inh": 0}
{"smiles": "Cc1ccccc1COc1cc(-n2cnc3cc(Cl)ccc32)sc1C(N)=O", "note": "[GW813349]", "%Inh": 5}
{"smiles": "COc1cc(OC)cc(-c2cc3cnc(N)nc3nc2NC(=O)NC(C)(C)C)c1", "%Inh": 5}
{"smiles": "COc1cc(Nc2nccc(N3CCC(NC(=O)C(C)c4ccc(Cl)cc4)C3)n2)cc(OC)c1OC", "note": "(stereo not drawn) [GSK1379757]", "%Inh": 0}
{"smiles": "CCCC(=O)Nc1n[nH]c2ncc(-c3cccc4ccccc34)cc12", "note": "[SB-642057]", "%Inh": 0}
{"smiles": "COc1ccc(-c2coc3ccc(-c4nnc(SCc5cccc(C#N)c5)o4)cc23)cc1", "%Inh": 8}
{"smiles": "Cc1nnc(-c2ccc3ncn(-c4ccc(S(C)=O)cc4)c3c2)o1", "note": "(stereo not drawn)", "%Inh": 21}
{"smiles": "O=C1NC(=O)C(c2ccccc2)=C1Nc1cccc(O)c1", "note": "[SB-390534]", "%Inh": 1}
{"smiles": "Nc1ncnc2c1ncn2-c1cccc2ccccc12", "note": "[SKF-97184]", "%Inh": 0}
{"smiles": "COc1ccc(Nc2nccc(N3CCC(NS(=O)(=O)c4ccc(NC(C)=O)cc4)C3)n2)cc1", "note": "(stereo not drawn) [GSK1379729]", "%Inh": 11}
{"smiles": "COc1cc2ncn(-c3cc(OCc4ccc(S(C)(=O)=O)cc4)c(C(N)=O)s3)c2cc1OC", "note": "[GW869979]", "%Inh": 0}
